# From the supplement of paper PMC6555819
# What was measured:
# Test in all cases: PBM binding z-score (relative to random genomic background probes); higher = stronger binding; sequences stand for … in GC…GCGATTGACAGCGTAGAATGAAGG
# [1] = system: FXR:RXRa (NR concentration 270 nM, RXRa partner concentration 90 nM)
# Summary of the method: (§1)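 Binding buffer was PBS pH 7.4 with 2% milk, 0.02% Triton X-100, 1 mM DTT, 0.2 mg/mL BSA and 0.4 mg/ml salmon testes DNA. In it, ligand-free nuclear receptor dimers were incubated 1 h on custom Agilent 4×180K protein-binding microarrays carrying double-stranded probes. Antibodies against each partner (one per run) detected binding, and z-scores were calculated against random background probes after regression normalization of scanned fluorescence.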
# [2] = system: LXRa:RXRa (NR concentration 270 nM, RXRa partner concentration 90 nM)
# Summary of the method: as §1
# [3] = system: LXRa homodimer (NR concentration 270 nM)
# Summary of the method: as §1
# [4] = system: LXRb:RXRa (NR concentration 270 nM, RXRa partner concentration 90 nM)
# Summary of the method: as §1
# [5] = system: LXRb homodimer (NR concentration 270 nM)
# Summary of the method: as §1
# [6] = system: PPARa:RXRa (NR concentration 270 nM, RXRa partner concentration 90 nM)
# Summary of the method: as §1
# [7] = system: PPARg:RXRa (NR concentration 180 nM, RXRa partner concentration 90 nM)
# Summary of the method: as §1
# [8] = system: PPARg:RXRa 270nM:90nM, anti-RXR (NR concentration 270 nM, RXRa partner concentration 90 nM)
# Summary of the method: as §1
# [9] = system: PPARg:RXRa 30nM:10nM, anti-RXR (NR concentration 30 nM, RXRa partner concentration 10 nM)
# Summary of the method: as §1
# [10] = system: PPARg:RXRa 90nM:30nM, anti-RXR (NR concentration 90 nM, RXRa partner concentration 30 nM)
# Summary of the method: as §1
# [11] = system: PPARg:RXRa DBDmut IVT, anti-RXR (DBD mutation: RXRa K156A/R161A, NR concentration 270 nM, RXRa partner concentration 90 nM)
# Summary of the method: as §1
# [12] = system: PPARg:RXRa IVT, anti-PPARg (NR concentration 270 nM, RXRa partner concentration 90 nM)
# Summary of the method: as §1
# [13] = system: PPARg DBDmut:RXRa IVT, anti-PPARg (DBD mutation: PPARg1 K132A/R137A, NR concentration 270 nM, RXRa partner concentration 90 nM)
# Summary of the method: as §1
# [14] = system: PPARg DBDmut IVT, anti-PPARg (DBD mutation: PPARg1 K132A/R137A, NR concentration 270 nM)
# Summary of the method: as §1
# [15] = system: PPARg homodimer (NR concentration 180 nM)
# Summary of the method: as §1
# [16] = system: PXR:RXRa (NR concentration 270 nM, RXRa partner concentration 90 nM)
# Summary of the method: as §1
# [17] = system: PXR homodimer (NR concentration 270 nM)
# Summary of the method: as §1
# [18] = system: RARa:RXR (NR concentration 270 nM, RXRa partner concentration 90 nM)
# Summary of the method: as §1
# [19] = system: RARa homodimer (NR concentration 270 nM)
# Summary of the method: as §1
# [20] = system: RARb:RXRa (NR concentration 270 nM, RXRa partner concentration 90 nM)
# Summary of the method: as §1
Sequence,PBM binding z-score [1],PBM binding z-score [2],PBM binding z-score [3],PBM binding z-score [4],PBM binding z-score [5],PBM binding z-score [6],PBM binding z-score [7],PBM binding z-score [8],PBM binding z-score [9],PBM binding z-score [10],PBM binding z-score [11],PBM binding z-score [12],PBM binding z-score [13],PBM binding z-score [14],PBM binding z-score [15],PBM binding z-score [16],PBM binding z-score [17],PBM binding z-score [18],PBM binding z-score [19],PBM binding z-score [20]
CCTATTGGGCCAAAAAGGTCATTGATGCCGATAA,3.69,4.37,2.45,4.04,0.266,4.6,2.25,3.39,0.941,2.81,1.89,2.64,0.177,-0.558,2.26,4.74,2.45,4.98,1.26,3.79
CCTAGCAGGCCAGGGTCCCTCAAGCATTTCGCTT,-0.373,-0.567,-0.782,-0.712,-1.31,-0.381,-0.884,-0.699,-1.41,-0.959,-0.423,-0.501,-1.5,-1.43,-0.522,-0.483,-0.449,-0.227,-0.786,-0.0655
CCTAGCAGGCCAGGGTCACTCGAGCATTTCGCTT,2.22,1.62,-0.424,1.78,-0.991,2.98,0.557,1.6,-0.327,0.652,0.58,1.02,-0.592,-1.77,0.543,2.32,-0.255,3.1,-0.646,2.57
CGTCCAAGATCAAAGGTCAGTGAAGAGATGACGG,3.66,3.73,1.53,3.21,0.413,4.84,5.29,5.82,3.81,5.56,0.235,2.39,0.493,-0.0647,3.36,3.67,0.13,5.06,1.29,4.37
ATACCAAGGTGATCGTGTGGTCGTTGATACTAAC,0.493,0.0735,-0.0332,0.23,-0.176,0.206,0.285,0.406,-0.115,-0.212,0.658,0.953,0.0763,0.561,0.519,0.0212,-0.0663,0.0038,0.00751,0.737
TTACCAAGGTGAGCTGAGGTTGTTGATCCAACTC,0.871,-0.206,-0.484,-0.269,-1.04,0.271,-0.354,0.187,-0.357,-0.0442,1.22,1.51,-0.399,-0.245,-0.248,2.03,-0.915,0.168,-0.951,0.78
AGAACGAGGACAATGAGTTGATAGCACGGGTGGC,-0.125,-0.562,-0.33,-0.706,-0.434,-0.365,1.06,-0.0649,-0.0875,-0.147,1.03,0.378,-0.192,-0.367,0.00958,0.277,1.99,-0.176,0.102,0.775
CCTAACAGGCCAATCTGGGTCACTCAAGGCTTGA,1.06,1.75,0.16,1.19,-0.0196,3.19,2.31,2.35,0.094,1.57,4.43,5.18,0.79,-0.8,1.16,1.3,0.00111,1.43,0.117,1.77
GCTTGTAGATAAAGGTTAAGAAAGACTAAGCTAA,0.528,2.06,0.00551,1.54,-0.409,2.29,1.41,2.24,0.494,1.88,-0.151,0.466,0.79,-0.0657,0.422,0.774,-0.193,1.62,0.598,1.66
AGTCAAAGTTCATCTACGTAACGTAAGATATGCT,6.79,6.21,5.33,3.97,1.6,4.77,6.55,6.3,3.58,5.65,0.41,2.74,1.46,1.88,2.94,4.96,4.87,3.51,1.69,4.85
TGAATGAGGGTAAAGATCAGGGAACGTGGCGTCG,0.332,0.35,-0.456,-0.0766,0.875,2.98,4.39,5.94,4.5,6.32,2.27,3.04,0.811,1.2,1.24,-0.131,-0.487,0.239,0.383,0.817
TCTTGTAGATCATCAGGAGGTTAAGAAAGATCGA,0.0818,1.07,-0.0921,0.94,-0.422,1.1,-0.109,1.34,2.4,1.84,1.49,0.887,1.1,-0.169,-0.101,0.787,-0.453,0.957,-0.298,0.52
GCTAGTTGGTCAGTGAAAGGTCACACACCGGTCG,3.55,4.39,4.49,3.7,0.467,4.43,4.64,5.57,3.93,5.67,1.21,2.97,0.254,0.307,3.99,5.13,1.02,5.89,1.88,4.27
GTACCAGGGTGAATAGGTCGTTGATGAGTAGGCG,0.645,0.813,-0.254,0.582,-0.461,2.09,1.15,1.61,0.0734,0.776,0.914,2.01,-0.169,-0.469,0.791,0.92,0.246,1.86,0.108,1.24
TAGCCTAGGTCAGATCGGGCCCGTATACGCTATA,1.58,1.2,-0.271,0.916,-0.19,1.67,0.67,0.657,-0.472,0.0407,0.295,1.06,-0.496,-0.614,-0.129,0.189,-0.808,1.16,-0.649,3.02
TAGCCTAGGTAATTCAGGGGCCAGTATAGAAAGC,-0.449,-0.444,-0.517,-0.109,-0.53,-0.0424,0.145,-0.169,-0.327,-0.103,-0.0164,0.234,0.0188,-0.116,-0.334,-0.507,-0.545,-0.256,-0.299,0.0227
CCACACAGGTGAGAAGGTAACTCAGCCTCGATTA,0.187,0.0665,0.368,0.214,-0.197,0.855,0.76,0.577,-0.223,0.451,1.42,0.872,-0.137,-0.56,1.35,0.0866,0.0622,0.524,0.47,0.709
CTAGACAGGTGAGAAGGTAACTCAGCCTCGATTA,-0.0745,-0.0361,-0.246,-0.171,-0.733,0.677,0.508,0.818,0.0715,0.577,0.878,0.891,0.184,-0.714,0.258,-0.111,0.0997,-0.121,-0.138,0.44
ACAGACAGGTGATGAAAGTAACTCAGGCTATCAT,-0.313,-0.244,-0.212,-0.34,-0.446,-0.12,0.596,-0.0784,-0.0592,-0.305,-0.123,0.107,0.648,-0.00926,-0.948,-0.313,0.153,-0.63,-0.762,0.0648
GGAACGAGGGCAAAGTTGATATCATCTGTCGACG,1.25,0.812,-0.316,0.894,-0.47,3.94,6.68,6.84,6.13,7.1,3.87,4.19,0.622,0.251,0.45,1.18,0.208,1.62,0.254,2.32
TTACCAAGGAGAGCTGAGGTCGTTGATCCAACTC,0.524,-0.0675,-0.298,0.248,-1.1,0.632,-0.233,0.453,0.297,0.316,-0.667,-0.449,-0.504,-0.387,0.217,1.29,0.364,0.846,-0.664,0.145
AGTCAAAGCTCAGGACGAGGTAACGTAAAGCACG,-0.244,-0.551,-0.393,-0.561,-0.87,-0.301,0.722,-0.305,-0.133,-0.117,-0.71,-0.0403,-0.126,-0.455,0.053,-0.435,-0.405,0.159,-0.547,-0.0865
AGTCAAAGTTCAGGACGAGGTAGCGTAAAGCACG,3.74,3.36,1.03,1.58,-0.21,3.13,4.27,4.86,1.87,3.74,-0.637,1.36,-0.194,-0.537,1.46,2.36,0.831,2.26,0.252,4.31
GCTAGTTGGTCAGTAAGAGGTCACACACCGGTCG,2.76,3.64,4.57,3.51,0.636,3.99,1.86,2.95,1.14,2.34,0.963,2.75,0.167,0.349,2.96,4.78,1.57,5.53,2.06,3.73
CGTCCAAGGTCAGGGAGGTCAGTGAATGCCGAGT,6.32,5.28,2.42,4.43,0.00503,5.2,4.29,4.63,0.9,3.13,2.94,3.53,-0.257,-1.31,4.71,6.02,10.3,5.53,2.15,5.33
GCGACTGGGGCAAAGCACGTTACCATAAGGTTGG,-0.454,-0.482,-0.763,-0.305,-0.971,0.875,1.7,2.21,0.24,1.62,4.44,3.18,0.131,-0.127,0.0548,-0.54,-0.386,-0.0632,-0.156,0.573
TAGCCTAGGTCATTGGGCCAGTATTGTACGCATC,4.48,3.6,0.903,2.28,0.642,3.66,3.19,3.33,1.04,2.35,2.88,3.82,0.545,-0.273,1.88,1.57,-0.247,2.41,-0.7,3.58
AGTCAAAGTTCATCTAGTTAACGTAAGATATGCT,6.78,6.1,5.42,3.68,2.06,4.77,6.49,5.96,3.55,5.46,0.113,2.78,1.61,1.25,3.6,5.26,9.11,3.45,2.15,4.85
